Laboratory results taken from ChEMBL document CHEMBL2218924, “A broad activity screen in support of a chemogenomic map for kinase signalling research and drug discovery” (Biochem J, 2013).

Legend:
[1] = molecular target: T1, Phosphorylase b kinase gamma catalytic chain, liver/testis isoform (Homo sapiens) (UniProt P15735); details: at 1 µM
T1 sequence (whole entry): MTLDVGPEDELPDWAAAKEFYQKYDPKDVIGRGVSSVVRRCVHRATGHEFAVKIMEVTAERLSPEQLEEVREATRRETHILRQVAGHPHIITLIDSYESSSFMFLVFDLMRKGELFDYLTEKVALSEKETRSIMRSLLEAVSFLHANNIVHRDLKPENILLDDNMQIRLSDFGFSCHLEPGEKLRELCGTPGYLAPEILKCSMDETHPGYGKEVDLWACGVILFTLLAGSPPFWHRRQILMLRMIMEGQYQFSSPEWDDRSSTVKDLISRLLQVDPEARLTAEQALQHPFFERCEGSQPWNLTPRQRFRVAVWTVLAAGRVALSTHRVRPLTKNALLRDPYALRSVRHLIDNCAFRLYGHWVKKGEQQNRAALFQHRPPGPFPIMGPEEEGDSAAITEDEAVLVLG

[2] = molecular target: T1, Phosphorylase b kinase gamma catalytic chain, liver/testis isoform (Homo sapiens); details: at 10 µM
[3] = molecular target: Serine/threonine-protein kinase pim-1 (Homo sapiens) (UniProt P11309); details: at 1 µM
[4] = molecular target: Serine/threonine-protein kinase pim-1 (Homo sapiens) (UniProt P11309); details: at 10 µM
[5] = molecular target: Serine/threonine-protein kinase pim-2 (Homo sapiens) (UniProt Q9P1W9); details: at 1 µM
[6] = molecular target: Serine/threonine-protein kinase pim-2 (Homo sapiens) (UniProt Q9P1W9); details: at 10 µM
[7] = molecular target: Serine/threonine-protein kinase pim-3 (Homo sapiens) (UniProt Q86V86); details: at 1 µM
[8] = molecular target: Serine/threonine-protein kinase pim-3 (Homo sapiens) (UniProt Q86V86); details: at 10 µM
[9] = molecular target: Serine/threonine-protein kinase PLK1 (Homo sapiens) (UniProt P53350); details: at 1 µM
[10] = molecular target: Serine/threonine-protein kinase PLK1 (Homo sapiens) (UniProt P53350); details: at 10 µM
[11] = molecular target: Serine/threonine-protein kinase PLK3 (Homo sapiens) (UniProt Q9H4B4); details: at 1 µM
[12] = molecular target: Serine/threonine-protein kinase PLK3 (Homo sapiens) (UniProt Q9H4B4); details: at 10 µM
[13] = molecular target: T2, cAMP-dependent protein kinase catalytic subunit PRKX (Homo sapiens) (UniProt P51817); details: at 1 µM
T2 sequence (whole entry): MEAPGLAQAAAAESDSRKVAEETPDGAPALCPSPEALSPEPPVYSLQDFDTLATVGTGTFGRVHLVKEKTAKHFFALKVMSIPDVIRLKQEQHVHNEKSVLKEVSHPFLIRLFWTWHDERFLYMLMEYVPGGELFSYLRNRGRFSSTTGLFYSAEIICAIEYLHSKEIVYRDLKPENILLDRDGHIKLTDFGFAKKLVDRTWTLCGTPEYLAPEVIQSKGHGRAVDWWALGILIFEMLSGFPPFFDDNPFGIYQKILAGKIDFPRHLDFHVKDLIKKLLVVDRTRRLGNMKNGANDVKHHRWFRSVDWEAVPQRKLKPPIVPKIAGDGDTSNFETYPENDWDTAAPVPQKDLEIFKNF

[14] = molecular target: T2, cAMP-dependent protein kinase catalytic subunit PRKX (Homo sapiens); details: at 10 µM
[15] = molecular target: Protein-tyrosine kinase 2-beta (Homo sapiens) (UniProt Q14289); details: at 1 µM
[16] = molecular target: Protein-tyrosine kinase 2-beta (Homo sapiens) (UniProt Q14289); details: at 10 µM
[17] = molecular target: Receptor-interacting serine/threonine-protein kinase 2 (Homo sapiens) (UniProt O43353); details: at 1 µM
[18] = molecular target: Receptor-interacting serine/threonine-protein kinase 2 (Homo sapiens) (UniProt O43353); details: at 10 µM
[19] = molecular target: Rho-associated protein kinase 1 (Homo sapiens) (UniProt Q13464); details: at 10 µM
[20] = molecular target: Rho-associated protein kinase 1 (Homo sapiens) (UniProt Q13464); details: at 1 µM

Sequence of Serine/threonine-protein kinase pim-1 (Homo sapiens) (P11309 whole entry, looked up): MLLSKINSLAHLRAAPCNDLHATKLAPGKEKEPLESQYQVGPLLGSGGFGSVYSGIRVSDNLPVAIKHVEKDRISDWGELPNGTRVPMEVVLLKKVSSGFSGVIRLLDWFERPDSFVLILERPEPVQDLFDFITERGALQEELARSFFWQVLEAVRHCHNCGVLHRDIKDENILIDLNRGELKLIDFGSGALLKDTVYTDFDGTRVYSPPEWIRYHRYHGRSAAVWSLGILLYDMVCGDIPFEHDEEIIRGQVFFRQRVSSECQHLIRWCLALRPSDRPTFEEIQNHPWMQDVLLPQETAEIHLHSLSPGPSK
Sequence of Serine/threonine-protein kinase PLK3 (Homo sapiens) (Q9H4B4 whole entry, looked up): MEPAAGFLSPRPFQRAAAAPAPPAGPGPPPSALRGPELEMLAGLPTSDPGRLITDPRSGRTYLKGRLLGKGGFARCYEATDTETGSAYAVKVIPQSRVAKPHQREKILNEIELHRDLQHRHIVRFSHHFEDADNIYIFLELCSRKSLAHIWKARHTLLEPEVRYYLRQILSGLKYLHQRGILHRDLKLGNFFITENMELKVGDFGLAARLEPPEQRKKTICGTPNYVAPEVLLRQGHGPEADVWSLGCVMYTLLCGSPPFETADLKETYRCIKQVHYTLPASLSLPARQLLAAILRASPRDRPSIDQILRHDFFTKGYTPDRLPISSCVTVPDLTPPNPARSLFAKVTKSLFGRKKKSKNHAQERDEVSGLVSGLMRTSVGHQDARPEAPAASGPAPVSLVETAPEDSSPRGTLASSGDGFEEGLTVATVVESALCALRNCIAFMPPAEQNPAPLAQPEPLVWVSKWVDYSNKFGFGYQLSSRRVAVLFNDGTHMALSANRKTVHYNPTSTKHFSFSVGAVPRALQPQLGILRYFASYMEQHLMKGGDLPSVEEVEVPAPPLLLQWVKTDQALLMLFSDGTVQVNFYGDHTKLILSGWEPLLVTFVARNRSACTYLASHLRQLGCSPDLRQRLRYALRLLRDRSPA
Sequence of Receptor-interacting serine/threonine-protein kinase 2 (Homo sapiens) (O43353 whole entry): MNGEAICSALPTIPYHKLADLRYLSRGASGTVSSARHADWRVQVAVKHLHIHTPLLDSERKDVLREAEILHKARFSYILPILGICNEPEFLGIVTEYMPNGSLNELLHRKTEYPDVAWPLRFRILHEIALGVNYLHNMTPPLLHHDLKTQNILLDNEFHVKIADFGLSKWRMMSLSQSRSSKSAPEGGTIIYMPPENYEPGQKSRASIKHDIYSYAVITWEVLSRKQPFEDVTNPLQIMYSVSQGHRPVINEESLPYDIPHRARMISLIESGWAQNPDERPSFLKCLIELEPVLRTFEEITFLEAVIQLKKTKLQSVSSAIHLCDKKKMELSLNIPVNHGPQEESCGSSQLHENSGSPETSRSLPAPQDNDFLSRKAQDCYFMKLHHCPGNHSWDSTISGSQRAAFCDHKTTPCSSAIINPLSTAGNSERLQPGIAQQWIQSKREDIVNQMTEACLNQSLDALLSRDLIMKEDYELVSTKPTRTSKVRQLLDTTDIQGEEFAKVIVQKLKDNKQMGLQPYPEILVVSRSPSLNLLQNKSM
Sequence of Protein-tyrosine kinase 2-beta (Homo sapiens) (Q14289 whole entry, looked up): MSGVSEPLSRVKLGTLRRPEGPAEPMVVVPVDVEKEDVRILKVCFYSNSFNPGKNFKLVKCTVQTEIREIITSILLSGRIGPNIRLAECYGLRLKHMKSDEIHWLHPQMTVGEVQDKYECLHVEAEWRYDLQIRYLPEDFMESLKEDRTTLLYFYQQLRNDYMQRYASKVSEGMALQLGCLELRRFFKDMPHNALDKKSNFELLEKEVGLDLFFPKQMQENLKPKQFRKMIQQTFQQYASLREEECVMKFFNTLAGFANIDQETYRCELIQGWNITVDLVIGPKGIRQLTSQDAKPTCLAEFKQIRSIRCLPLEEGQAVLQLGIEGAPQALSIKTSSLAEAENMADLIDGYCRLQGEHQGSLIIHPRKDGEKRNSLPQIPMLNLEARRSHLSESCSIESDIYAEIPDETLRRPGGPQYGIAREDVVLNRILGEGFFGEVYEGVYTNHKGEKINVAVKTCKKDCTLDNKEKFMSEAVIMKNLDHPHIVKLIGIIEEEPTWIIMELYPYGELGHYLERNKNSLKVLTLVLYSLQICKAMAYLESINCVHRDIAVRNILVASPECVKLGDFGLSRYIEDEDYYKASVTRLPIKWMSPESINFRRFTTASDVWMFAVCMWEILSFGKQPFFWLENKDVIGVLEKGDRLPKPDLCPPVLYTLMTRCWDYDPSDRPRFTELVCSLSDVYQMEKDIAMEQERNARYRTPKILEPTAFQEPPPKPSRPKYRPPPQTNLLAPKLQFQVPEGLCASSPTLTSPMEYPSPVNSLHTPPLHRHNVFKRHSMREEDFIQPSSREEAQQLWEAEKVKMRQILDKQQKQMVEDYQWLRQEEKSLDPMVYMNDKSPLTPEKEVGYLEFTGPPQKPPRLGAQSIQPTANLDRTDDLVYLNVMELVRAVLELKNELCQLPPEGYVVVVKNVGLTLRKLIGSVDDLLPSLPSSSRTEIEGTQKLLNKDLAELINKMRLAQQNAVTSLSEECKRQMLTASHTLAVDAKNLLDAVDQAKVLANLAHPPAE
Sequence of Serine/threonine-protein kinase PLK1 (Homo sapiens) (P53350 whole entry): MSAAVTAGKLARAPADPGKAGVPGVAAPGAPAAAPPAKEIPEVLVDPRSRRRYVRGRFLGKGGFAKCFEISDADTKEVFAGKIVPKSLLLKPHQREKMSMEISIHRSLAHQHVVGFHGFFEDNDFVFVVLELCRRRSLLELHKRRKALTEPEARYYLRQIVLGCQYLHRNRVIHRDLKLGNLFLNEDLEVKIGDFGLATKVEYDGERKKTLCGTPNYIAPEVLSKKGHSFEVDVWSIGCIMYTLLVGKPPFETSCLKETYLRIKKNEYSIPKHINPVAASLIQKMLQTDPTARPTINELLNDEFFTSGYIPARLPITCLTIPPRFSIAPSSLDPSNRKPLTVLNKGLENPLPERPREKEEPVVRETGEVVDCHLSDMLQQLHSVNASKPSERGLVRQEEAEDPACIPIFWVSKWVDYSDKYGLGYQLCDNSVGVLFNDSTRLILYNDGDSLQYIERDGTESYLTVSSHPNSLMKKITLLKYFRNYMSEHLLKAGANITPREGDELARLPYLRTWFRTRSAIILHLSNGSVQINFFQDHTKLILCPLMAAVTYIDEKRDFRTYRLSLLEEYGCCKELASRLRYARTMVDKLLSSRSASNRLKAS
Sequence of Rho-associated protein kinase 1 (Homo sapiens) (Q13464 2-1354 limits assumed): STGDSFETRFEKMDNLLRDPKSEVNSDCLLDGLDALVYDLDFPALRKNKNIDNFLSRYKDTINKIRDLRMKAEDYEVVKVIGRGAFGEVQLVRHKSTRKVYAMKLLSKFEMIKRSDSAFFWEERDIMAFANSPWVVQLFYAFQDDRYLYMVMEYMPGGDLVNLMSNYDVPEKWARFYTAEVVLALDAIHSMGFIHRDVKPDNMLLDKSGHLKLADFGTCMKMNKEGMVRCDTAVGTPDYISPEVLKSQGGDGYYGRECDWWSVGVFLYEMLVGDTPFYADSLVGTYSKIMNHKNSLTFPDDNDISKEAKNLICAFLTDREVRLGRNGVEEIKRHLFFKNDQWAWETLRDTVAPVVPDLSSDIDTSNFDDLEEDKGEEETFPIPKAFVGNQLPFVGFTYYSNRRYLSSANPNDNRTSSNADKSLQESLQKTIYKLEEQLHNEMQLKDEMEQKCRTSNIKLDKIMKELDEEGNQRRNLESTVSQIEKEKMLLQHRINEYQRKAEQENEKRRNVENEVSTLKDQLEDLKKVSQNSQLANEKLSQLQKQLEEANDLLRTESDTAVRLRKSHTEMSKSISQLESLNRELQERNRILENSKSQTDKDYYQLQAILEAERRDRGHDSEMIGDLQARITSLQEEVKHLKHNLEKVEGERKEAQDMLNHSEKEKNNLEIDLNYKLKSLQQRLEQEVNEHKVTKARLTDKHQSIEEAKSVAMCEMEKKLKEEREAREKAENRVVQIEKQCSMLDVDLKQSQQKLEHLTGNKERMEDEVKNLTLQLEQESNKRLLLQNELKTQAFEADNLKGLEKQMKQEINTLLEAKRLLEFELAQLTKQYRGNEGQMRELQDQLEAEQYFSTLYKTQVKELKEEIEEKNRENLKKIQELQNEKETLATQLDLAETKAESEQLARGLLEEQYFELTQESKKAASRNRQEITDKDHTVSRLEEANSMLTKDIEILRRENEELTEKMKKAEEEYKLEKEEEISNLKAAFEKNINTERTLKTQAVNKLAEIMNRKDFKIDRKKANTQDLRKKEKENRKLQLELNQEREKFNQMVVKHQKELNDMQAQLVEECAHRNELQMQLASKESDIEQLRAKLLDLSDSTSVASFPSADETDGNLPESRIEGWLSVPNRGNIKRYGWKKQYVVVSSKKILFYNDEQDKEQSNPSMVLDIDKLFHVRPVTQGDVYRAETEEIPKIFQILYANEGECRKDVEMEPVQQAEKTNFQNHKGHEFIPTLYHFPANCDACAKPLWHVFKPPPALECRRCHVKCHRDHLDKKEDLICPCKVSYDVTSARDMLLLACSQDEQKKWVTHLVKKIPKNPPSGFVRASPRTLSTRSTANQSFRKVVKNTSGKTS

Row | SMILES | residual activity [1] [%] | residual activity [2] [%] | residual activity [3] [%] | residual activity [4] [%] | residual activity [5] [%] | residual activity [6] [%] | residual activity [7] [%] | residual activity [8] [%] | residual activity [9] [%] | residual activity [10] [%] | residual activity [11] | residual activity [12] [%] | residual activity [13] [%] | residual activity [14] [%] | residual activity [15] [%] | residual activity [16] [%] | residual activity [17] [%] | residual activity [18] [%] | residual activity [19] [%] | residual activity [20] [%]
1 | Nc1cccc(-c2cc3c(Oc4cccc(O)c4)ncnc3[nH]2)c1 | 120 | 91 | 75 | 34 | 118 | 84 | 86 | 91 | 78 | 83 | 99% (inactive) | 74 | 85 | 70 | 25 | 5 | 18 | 11 | 97 | 
2 | O=C1Nc2ccc(Br)cc2/C1=C\c1cc2c([nH]1)CCCC2 | 77 | 78 |  | 105 | 129 | 106 | 105 | 112 | 82 | 80 |  |  | 113 | 102 | 75 | 49 |  |  | 116 | 119
3 | CO[C@@H]1[C@H](N(C)C(=O)c2ccccc2)C[C@H]2O[C@]1(C)n1c3ccccc3c3c4c(c5c6ccccc6n2c5c31)C(=O)NC4 | 44 | 29 | 33 | 16 | 80 | 94 | 93 | 88 |  | 61 | 95% (inactive) | 92 | 24 | 12 | 16 | 10 | 88 | 70 | 115 | 110
4 | CCN(CC)CCCCN1c2ccccc2Oc2ccc(Cl)cc21 | 112 | 122 |  |  | 97 | 125 | 92 | 47 | 109 | 76 | 101% (inactive) | 99 | 109 | 101 | 131 | 115 | 105 | 85 | 121 | 113
5 | Cc1cccc(-c2[nH]c(C(C)(C)C)nc2-c2ccc3c(c2)OCO3)n1 |  |  |  |  |  |  | 103 | 97 | 80 | 75 | 98% (inactive) | 88 |  |  |  | 103 | 59 | 21 |  | 
6 | Oc1ccc(-c2nc(-c3ccc(F)cc3)c(-c3ccncc3)[nH]2)cc1 | 107 | 98 | 96 | 91 | 125 |  | 96 | 92 | 94 | 83 | 109% (inactive) | 90 |  |  | 111 | 86 | 24 | 14 | 100 | 117
7 | c1ccc(-c2n[nH]c3c2oc2ccccc23)cc1 |  |  | 85 | 84 | 83 | 123 | 92 | 90 | 85 | 67 | 100% (inactive) | 90 | 88 | 94 |  |  | 97 | 64 | 126 | 114
8 | Nc1nc(Nc2ccc(S(N)(=O)=O)cc2)nn1C(=S)Nc1c(F)cccc1F | 86 | 31 | 96 | 77 | 125 |  | 95 | 95 |  |  | 90% (inactive) | 91 | 44 | 7 | 4 | 1 | 16 | 29 | 1 | 6
9 | N#CC(C#N)=C(N)/C(C#N)=C/c1ccc(O)cc1 |  |  |  |  |  | 118 |  | 88 | 79 | 36 | 79% (inactive) | 27 | 99 | 100 | 129 | 94 |  | 64 |  | 
10 | Cc1cc2ncc(-c3ccccc3)nc2cc1C | 94 | 101 | 97 | 84 | 126 |  | 100 | 96 | 81 | 75 | 87% (inactive) | 92 | 108 | 97 | 126 | 101 | 108 | 82 |  | 
11 | Oc1n[nH]c2nnc(-c3c(-c4ccccc4)nn4ccccc34)cc12 | 116 | 111 | 84 | 89 | 123 | 84 | 85 | 84 | 75 | 83 | 96% (inactive) | 89 | 86 | 81 | 102 | 88 | 87 | 85 | 104 | 121
12 | COc1cc2ncc(-c3ccccc3)nc2cc1OC |  |  | 81 | 82 | 127 | 144 | 95 | 99 | 88 | 75 | 95% (inactive) | 93 | 88 | 76 |  | 76 |  | 58 |  | 
13 | O=C(Nc1cccc(Nc2cc(Nc3cccc(C(F)(F)F)c3)ncn2)c1)C1CC1 | 86 | 98 | 112 |  | 88 | 108 | 93 | 102 | 99 | 91 | 97% (inactive) | 90 | 102 | 100 | 104 | 63 | 53 | 41 | 99 | 101
14 | N#CCCc1ccc2c(c1)-c1[nH]c3ccc([N+](=O)[O-])cc3c1CC(=O)N2 |  |  |  | 69 | 120 |  |  |  |  |  | 100% (inactive) | 82 | 72 | 25 | 19 | 9 | 18 | 10 | 24 | 52
15 | Cc1cc(Nc2nc(-c3ccccc3)nc3ccccc23)n[nH]1 |  | 35 | 104 | 57 | 126 |  |  |  | 73 | 40 |  |  | 81 | 38 | 20 | 4 |  | 63 | 94 | 120
16 | Cn1nc2c3c(cccc31)C(=O)c1ccccc1-2 | 102 | 84 | 71 | 45 | 91 | 44 | 80 | 66 | 81 | 77 | 100% (inactive) | 90 | 72 | 86 | 106 | 76 | 89 | 89 | 97 | 
